# Sampled rows, rich in hits. Any-hit rate of the full collection: about 7.3%.
# RORg inh – ROR gamma (mouse) transcription inhibition; P51450; Drosophila S2 Gal4-RORgamma UAS-luciferase reporter, 20 h; Potency, µM (top dose mostly 53.6 µM), without a hit: at the highest dose activity change, negative = inhibition, most hits filed as inhibitors; 5.4% of 310,000 active; AID 2551; note: nearly all actives have a fitted effect of over 60% in size
# Target sequence (P51450 whole entry, looked up, the tested form may be a part): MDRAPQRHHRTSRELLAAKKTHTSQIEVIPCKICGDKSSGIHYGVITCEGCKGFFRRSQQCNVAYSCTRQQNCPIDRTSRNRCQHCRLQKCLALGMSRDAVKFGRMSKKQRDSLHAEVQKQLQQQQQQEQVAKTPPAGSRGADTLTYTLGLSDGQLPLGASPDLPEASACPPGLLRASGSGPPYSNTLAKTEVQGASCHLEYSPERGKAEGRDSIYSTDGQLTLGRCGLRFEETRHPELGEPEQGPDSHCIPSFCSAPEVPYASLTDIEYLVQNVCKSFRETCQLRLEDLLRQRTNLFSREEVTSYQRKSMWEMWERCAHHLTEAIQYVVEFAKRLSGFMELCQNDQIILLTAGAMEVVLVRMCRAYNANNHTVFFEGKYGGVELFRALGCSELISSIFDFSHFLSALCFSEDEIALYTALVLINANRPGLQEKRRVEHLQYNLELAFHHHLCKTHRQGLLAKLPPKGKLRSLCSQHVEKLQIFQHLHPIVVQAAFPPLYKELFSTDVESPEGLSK
#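 Stable Schneider cell line, Gal4 DNA-binding domain fused to ROR gamma, UAS-luciferase. Cmpd 1 hr RT → CuSO4 700 uM final → 20 hr RT → luciferase reagent 10 min → luminescence.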
# Tau ThT inhib – inhibitors of human tau fibril formation, thioflavin T binding; Potency, µM (series often up to 57.4 µM), inactives show at the highest dose activity, negative = inhibition, usual class: inhibitors; P10636; 2.1% of 270,000 active; recombinant tau K18 P301L, heparin-induced fibrillization, ThT fluorescence; note: nearly all actives have a fitted effect of over 55% in size
# Target sequence (P10636 561-689 P618L limits assumed): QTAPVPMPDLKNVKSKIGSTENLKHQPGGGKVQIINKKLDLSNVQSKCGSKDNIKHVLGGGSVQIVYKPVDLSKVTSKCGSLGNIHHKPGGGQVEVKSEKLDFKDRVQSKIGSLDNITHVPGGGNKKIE
#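 Fibril formation assay: tau K18 P301L at 15 uM with trace Alexa 594 label, heparin inducer 20 uM, pH 7 sodium acetate buffer, 37 C for 6 hr; endpoint ThT signal.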
# Gal4-VP16 FLuc – Gal4-VP16 reporter inhibition counter-screen; Drosophila S2 Gal4-VP16 UAS-luciferase, luminescence, 20 h; Potency, µM (top dose mostly 53.6 µM), for the others: top-dose activity, negative = inhibition, hits mostly inhibitors; 3.5% of 310,000 active;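 note: Gal4-VP16 expression switched on by copper sulfate through the metallothionein promoter; nearly all actives have a fitted effect of over 50% in size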
# Tau fibril FP – blocks human tau fibril formation measured by polarization; 0.39% of 280,000 active; Potency, µM (titrated, usually from 57.7 µM), for inactives: at the highest dose activity, negative = inhibition, most hits filed as inhibitors; P10636; K18 P301L tau heparin fibrillization, Alexa594 FP, 6 h; note: nearly all actives have a fitted effect of over 55% in size
#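 Recombinant K18 P301L […], labeled with Alexa 594 at 0.24 uM over 15 uM unlabeled; heparin inducer 20 uM final; 37 C, 6 hr; FP endpoint.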
# Tau fluor cs – counter-screen for tau fibril formation inhibitors; tau K18 P301L (four-repeat tau fragment) Alexa594 fluorescence, heparin fibrillization; Potency, µM (highest dose often 57.7 µM), inactives show at the highest dose activity change, negative = decrease; 0.93% of 280,000 active; AID 1463; note: nearly all actives have a fitted effect of over 55% in size
#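 Human K18 P301L tau (15 uM unlabeled plus 0.24 uM Alexa 594-labeled, final) in 100 mM sodium acetate pH 7 was mixed with compound and 20 uM heparin and incubated 6 hr at 37 C.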
# Starred values were filed as active, the others as inactive; ? = inconclusive; / = not tested or not shown; [ ] = remark or other dose. Calls come from the whole dose curve; as a rule, active = well fitted curve in the direction sought with a large enough effect; inconclusive = small, poorly fitted or top-dose-only effect, or another doubt; inactive = no such curve, though single readings can be large; an effect the other way counts as inactive or inconclusive. % is set by controls: 0 for no effect and ±100 for the full control effect; potency is the fitted concentration of half-maximal effect.
SMILES,RORg inh,Tau ThT inhib,Gal4-VP16 FLuc,Tau fibril FP,Tau fluor cs
COc1ccc(/C=N/Nc2ncc(C(F)(F)F)cc2Cl)c(OC)c1OC,2.82µM*,-2.4%,7.94µM*,-0.7%,-4.9%
Cc1cccc(C)c1OCc1n[nH]c(=S)n1-c1ccccc1,1.26µM*,-1.3%,?,-2.7%,-5.2%
N#C/C(=C/c1ccco1)C(N)=S,-0.8%,28.2µM*,-22.7%,?,?
CCc1ccc(-c2[nH]c3c(c2-c2sc(C)c(C(=O)OC)c2O)c(=O)n(C)c(=O)n3C)cc1,/,-2.4%,/,5.0%,-6.1%
CC(C)n1nc(C(=O)Nc2ccccc2N2CCOCC2)c2ccccc2c1=O,24.9%,1.4%,-11.7%,-5.3%,-6.6%
COCCn1c(C)cc(O)c(C(c2ccc(F)cc2)N2CCN(c3ccccc3)CC2)c1=O (centres undefined),/,?,/,-2.4%,4.6%
O=P(O)(O)C(O)(Cn1ccnc1)P(=O)(O)O,4.7%,0.2%,-1.4%,-3.2%,1.1%
COC(=O)c1cc2ccccc2oc1=O,-15.1%,-4.6%,6.2%,1.4%,8.8%
CC1=C(/C=C/C(=C/C=C/C(C)=C/C(=O)O)c2ccc(C)cc2)C(C)(C)CCC1,-27.7%,?,-15.0%,?,-17.3%
C=CCn1c2ccccc2c2n[nH]c(=S)nc21,2.51µM*,/,3.55µM*,/,/
CN(C)CCCN(C(=O)c1ccc(S(=O)(=O)N2CCc3ccccc32)cc1)c1nc2ccc(F)cc2s1,-41.9%,/,-23.0%,/,/
CC1C/C(=N/Nc2ccc([N+](=O)[O-])cc2[N+](=O)[O-])CC(C)(C)C1 (centres undefined),5.5%,?,-1.0%,20.1%,-27.8%
Cc1cccc(NCC(=O)N/N=C/c2cccc(Br)c2)c1,-1.9%,?,-10.3%,-1.0%,?
O=C(NC(=S)N(CCO)Cc1ccccc1)c1ccc(F)cc1Cl,0.562µM*,/,2.82µM*,/,/
C=CCSc1nnc(NC(=O)C23CC4CC(CC(NC(C)=O)(C4)C2)C3)s1,1.5%,/,12.6µM*,/,/
CC1=NN(c2ccc([N+](=O)[O-])cc2)C(=O)C1[N+](=O)[O-] (centres undefined),4.1%,12.6µM*,-11.3%,-0.6%,?
COc1cc(/C=C/[N+](=O)[O-])ccc1OC(=O)c1cc2ccccc2oc1=O,15.8µM*,/,7.08µM*,/,/
COc1ccc2c(c1)CC(C(=O)Nc1ccc(Br)c(C)c1)CO2 (centres undefined),/,-10.8%,/,-6.9%,-17.4%
CCN(CC)S(=O)(=O)c1ccc(NC(=O)c2ccc(Sc3nncn3C)c([N+](=O)[O-])c2)cc1,3.7%,?,-4.0%,?,?
CCN(CC)CCn1c(=S)[nH]c2ccc(Br)cc2c1=O,11.2µM*,-8.9%,12.6µM*,-10.3%,-7.9%
Cc1ccc(N2C(=O)[C@@H]3CSC(c4ccc(C(F)(F)F)cc4)N3C2=O)cc1 (some centres undefined),/,12.0%,/,0.8%,1.9%
O=C1NCCCC2c3cc(O)c4ccccc4c3OC12N1CCCCC1 (centres undefined),10µM*,12.6µM*,?,?,?
Cc1ccccc1-c1ocnc1C(=O)Nc1ccccc1NC(=O)c1ccccn1,2.24µM*,/,7.08µM*,/,/
O=C(Nc1cccnc1)Nc1cc(Cl)cc(Cl)c1,?,?,-22.7%,25.1µM*,?
CN1CCN(/N=C/c2ccc(-c3ccc([N+](=O)[O-])cc3Cl)o2)CC1,-4.7%,11.2µM*,-2.7%,11.2%,?
SMILES,RORg inh,Tau ThT inhib,Gal4-VP16 FLuc,Tau fibril FP,Tau fluor cs
Cc1nn(CC(=O)N2CCC(C)CC2)c(=O)c2cc3occc3n12,/,7.0%,/,-0.6%,3.0%
O=c1c(S(=O)(=O)c2cccc(Cl)c2)cn(Cc2ccccc2)c2cc(N3CCCCC3)c(F)cc12,/,4.8%,/,-4.5%,4.6%
COc1ccc(C2C(C#N)=C(N)Oc3c2sc2nc(C)cc(C)c32)cc1 (centres undefined),-22.0%,25.1µM*,6.9%,?,?
Cc1cccc(NC(=S)NCc2cccs2)c1,6.31µM*,-1.8%,?,-2.5%,-6.1%
COc1ccccc1OCC(=O)NNc1c2ccccc2nc2ccccc12,1.58µM*,17.8µM*,0.794µM*,?,15.8µM*[quencher]
COc1ccc(C(=O)N/N=C/c2cccnc2)cc1,-28.9%,/,-2.8%,/,/
COc1ccc(Nc2ncnc3sc(-c4ccccc4)cc23)cc1OC,-1.1%,?,-8.4%,?,14.1µM*[quencher]
Cc1cccc(NC(=O)CN(c2ccc(F)cc2)S(C)(=O)=O)c1,5.62µM*,?,5.01µM*,8.5%,4.4%[2.34 µM]
CC12CCC(C/C1=N\N=C1\NC(=O)/C(=C\c3cccc(Br)c3)S1)C2(C)C (centres undefined),10µM*,?,11.2µM*,?,-14.4%
Cc1cccc(NC(=S)N=Nc2c(O)[nH]c3ccccc23)c1,1.41µM*,7.94µM*,3.55µM*,-1.0%,14.1µM*[quencher]
CC(=O)N1CC(C)Oc2ccc(S(=O)(=O)NC(CC(=O)O)c3cc(C)ccc3C)cc21 (centres undefined),-1.4%,/,-7.5%,/,/
CC(C)(C)c1ccc(OCCNC(=S)Nc2ccccc2)cc1,-25.1%,-4.0%,-3.2%,2.5%,-6.7%
O=C(NC(=O)N1CCN(c2ccc(F)cc2)CC1)c1ccccc1,6.5%,-0.3%,-7.0%,2.0%,1.9%
Cn1cnnc1Sc1ccc(C(=O)OCC(=O)Nc2ccccc2)cc1[N+](=O)[O-],-13.5%[10 µM],-11.8%,-13.7%,5.1%,-14.6%
N#CC(C#N)=c1ccc2c(c1)NC1(CCCCC1)N=2,?,14.1µM*,?,25.1µM*,?
Fc1ccc(-n2ncc3c(Nc4ccc5c(c4)OCCO5)ncnc32)cc1,/,?,/,9.0%,11.2µM*[quencher]
O=C(Nc1ccc([N+](=O)[O-])cc1)c1cccc(S(=O)(=O)Nc2cccnc2)c1,11.1%,/,-6.8%,/,/
CSc1ccc(/C=C/C(=O)c2ccc(NC(=O)C(C)C)cc2)cc1,?,?,-9.9%,-4.8%,-20.8%
Cn1c(CN2CCN(c3ccc(Cl)cc3)CC2)nc2ccccc21,6.31µM*,-16.0%,?,5.5%,-13.0%
CCCCC[C@]12Cc3ccccc3C(O1)C1=C(CC(C)(C)CC1=O)O2,-16.3%[10 µM],/,-4.4%[10 µM],/,/
COc1ccc(/C=C\C(=O)NCC(=O)N/N=C/c2cccc(OC)c2O)cc1,1.58µM*,/,7.94µM*,/,/
O=C(NCCc1c[nH]c2ccccc12)c1ccc2c(c1)OCO2,-20.9%,/,-1.1%,/,/
COc1cccc(C2=C(C(C)=O)Sc3nncn3N2C(C)=O)c1,/,?,/,?,-15.2%
Cc1ccc(N2NC(=O)/C(=C\c3cc4c(cc3[N+](=O)[O-])OCO4)C2=O)cc1C,-117.3%,14.1µM*,?,?,?
Cc1cccc(C)c1N=Nc1c(C)cc(O)cc1C,-17.1%,/,?,/,/
CCN(CC)S(=O)(=O)c1cccc(C(=O)N/N=C/c2ccccn2)c1,8.91µM*,-6.9%,?,-11.1%,-9.1%
O=C(Oc1c(Cl)cc(Cl)c2cccnc12)c1ccco1,0.282µM*,?,?,-2.1%,-25.8%
CCn1c(SCc2ccc(Cl)cc2)nc2nc3c(cc2c1=O)CCCC3,12.6µM*,2.8%,?,-4.4%,1.0%
COc1ccc2c(CCNC(=O)Nc3ccccc3)c[nH]c2c1,?,?,2.5%,10.6%,-25.4%

# Bioassay records from PubChem.
